Columns and labels:
Conditions in all cases: concentration: 1 μM, replicates: in singlicate; n = 1
[1] = test system: MYO3A
[2] = test system: MYO3B
[3] = test system: T1, NDR1
T1 construct: gene STK38

[4] = test system: NDR2
[5] = test system: NEK10
[6] = test system: NEK11
[7] = test system: NEK1
[8] = test system: NEK2
[9] = test system: NEK3
[10] = test system: NEK4
[11] = test system: NEK5
[12] = test system: NEK6
[13] = test system: NEK7
[14] = test system: NEK9
[15] = test system: T2, NIK
T2 construct: gene MAP3K14

[16] = test system: T3, NIM1
T3 construct: gene MGC42105

[17] = test system: NLK
[18] = test system: T4, OSR1
T4 construct: gene OXSR1

[19] = test system: PAK1
[20] = test system: PAK2
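Also: KINOMEscan kinase panel screen.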

| Structure (SMILES) | %Inh [1] [%] | %Inh [2] [%] | %Inh [3] [%] | %Inh [4] [%] | %Inh [5] [%] | %Inh [6] [%] | %Inh [7] [%] | %Inh [8] [%] | %Inh [9] [%] | %Inh [10] [%] | %Inh [11] [%] | %Inh [12] [%] | %Inh [13] [%] | %Inh [14] [%] | %Inh [15] [%] | %Inh [16] [%] | %Inh [17] [%] | %Inh [18] [%] | %Inh [19] [%] | %Inh [20] [%] |
| --- | --- | --- | --- | --- | --- | --- | --- | --- | --- | --- | --- | --- | --- | --- | --- | --- | --- | --- | --- | --- |
| Cc1ccc(NC(=O)Nc2ccccc2F)cc1-c1ccc(C(=O)Nc2ccncc2)cc1 [GSK1398477] | 19 | 0 | 0 | 0 | 9 | 0 | 0 | 22 | 13 | 24 | 16 | 2 | 10 | 14 | 7 | 0 | 0 | 9 | 0 | 18 |
| COc1ccc(-c2coc3ccc(-c4nnc(C)o4)cc23)cc1 | 0 | 12 | 8 | 9 | 47 | 0 | 0 | 0 | 21 | 17 | 0 | 0 | 0 | 0 | 0 | 0 | 0 | 1 | 23 | 0 |
| CC(=O)c1c(C)c2cnc(Nc3ccn(C)n3)nc2n(C2CCCC2)c1=O | 0 | 0 | 0 | 4 | 15 | 0 | 0 | 0 | 22 | 0 | 18 | 0 | 0 | 0 | 0 | 2 | 25 | 0 | 0 | 0 |
| CNc1cc(-c2ccc3c(N)n[nH]c3c2)nc(N)n1 [GSK2224810] | 41 | 0 | 16 | 19 | 0 | 0 | 0 | 0 | 2 | 0 | 14 | 0 | 0 | 0 | 26 | 20 | 27 | 0 | 0 | 0 |
| CSc1ccc(-c2nc3n(c2-c2ccncc2)CCC3)cc1 [SKF-105561] | 1 | 8 | 21 | 4 | 0 | 36 | 0 | 3 | 23 | 6 | 0 | 1 | 3 | 0 | 0 | 18 | 23 | 19 | 0 | 39 |
| CS(=O)(=O)CCNCc1nc(-c2ccc3ncnc(Nc4ccc5c(cnn5Cc5ccccc5)c4)c3c2)cs1.Cl.Cl [GW569716] | 34 | 0 | 8 | 0 | 16 | 29 | 0 | 0 | 2 | 3 | 0 | 0 | 0 | 0 | 26 | 41 | 16 | 0 | 0 | 1 |
| Nc1cccc(-c2ccc3c(N)n[nH]c3c2)n1 [GSK2192730] | 15 | 0 | 23 | 0 | 0 | 0 | 18 | 7 | 9 | 0 | 9 | 0 | 0 | 17 | 1 | 0 | 0 | 3 | 16 | 5 |
| COc1cc2ncnc(Nc3cccc(Br)c3)c2cc1OC.Cl [GI230329] | 20 | 0 | 26 | 12 | 21 | 41 | 0 | 0 | 6 | 0 | 11 | 0 | 0 | 4 | 29 | 26 | 33 | 16 | 29 | 20 |
| CC(=O)c1cccc(NC(=O)NC2CCN(c3ccnc(Nc4ccc(F)cc4)n3)C2)c1 (stereo not shown) [GSK1379710] | 43 | 0 | 12 | 38 | 0 | 6 | 3 | 8 | 8 | 0 | 35 | 0 | 0 | 15 | 0 | 38 | 25 | 5 | 8 | 0 |
| O=C(Nc1n[nH]c2nc(-c3cccs3)c(Br)cc12)C1CC1 [SB-735297] | 8 | 0 | 11 | 16 | 0 | 0 | 0 | 0 | 0 | 0 | 0 | 0 | 13 | 0 | 0 | 0 | 0 | 0 | 0 | 39 |
| c1ccc(-c2ccnc3[nH]ccc23)cc1 [SB-693578] | 36 | 0 | 1 | 12 | 30 | 0 | 0 | 74 | 19 | 0 | 8 | 0 | 0 | 0 | 43 | 26 | 23 | 30 | 0 | 0 |
